An excerpt weighted towards active compounds, which were near 21% of everything screened.
Pf growth 96h – P. falciparum growth inhibition at 96 hour, primary screen for plastid delayed-death inhibitors; P. falciparum luciferase reporter growth, 96 h; Potency, µM (titrated, usually from 28.7 µM), usual class: inhibitors; hit rate 6.9% among 320,000; AID 504834
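Delayed-death screen, second-generation endpoint: infected erythrocytes, 2% hematocrit, 0.05% parasitemia final; 96 hours at 37 C, 5% CO2; luciferase detection reagent; luminescence decrease equals reduced growth.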
Pf growth 48h – inhibits P. falciparum growth in the first generation, 48 h; P. falciparum luciferase growth in erythrocytes, 48 h; Potency, µM (doses to about 28.7 µM), most hits filed as inhibitors; hit rate 5.9% among 310,000; AID 504832
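A one-generation exposure of luciferase-tagged malaria parasites in RPMI 1640/Albumax erythrocyte culture, 37 C and 5% CO2. Inhibition is inferred from decreased luminescence after adding detection reagent.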
CHX counter – counter-screen hit for Shiga toxin inhibitors, cycloheximide | AID 2314 | hit rate 12% among 300,000 | cell reporter, cycloheximide protein synthesis inhibition counterscreen | max response, %; in the data active means max response mostly above about 13%, no sharp cut-off; inactive means mostly below about 14%; further: read at 38.3 µM for the half of the compounds with a filed dose
Shiga inhibitor – Shiga toxin inhibition; AID 2315; Vero cells, Shiga toxin protein synthesis inhibition reporter; inhibition, % at 38.7 µM; hit rate 9.2% among 290,000; in the data active means inhibition mostly above about 28%, no sharp cut-off; inactive means mostly below about 43%
Of the large screens only hits and unclear results are named; the others gave an inactive call. Unless noted, the call rests on the fitted dose curve; in most records, active means well fitted inhibition curve with a large enough effect; inconclusive means small, poorly fitted or top-dose-only effect, or another doubt; inactive means no such curve, though single readings can be large or run the other way.

COC(=O)c1ccc(COc2ccccc2/C=N/O)o1	none
O=C(NCc1ccncc1)c1ccccc1Nc1ccc(SC(F)F)cc1	Pf growth 96h inconclusive, Pf growth 48h inconclusive
CCC(=O)Nc1cnc(NC(=O)c2cccc(F)c2)cc1C	none
COc1ccc(N(CC(=O)NC2CCCC2)C(=O)Cn2nnc(-c3ccc(F)cc3)n2)cc1	Pf growth 48h inconclusive
Cc1ccc2c(c1)C1CN(C)CCC1N2C(=O)Cc1cccs1 (configuration not stated)	Pf growth 96h 0.93µM, Pf growth 48h inconclusive
CCC(C)NC(=O)c1cc(CC(C)C)on1 (configuration not stated)	Pf growth 96h 12µM, CHX counter 49, Shiga inhibitor 59
CCOC(=O)N1CCC(=NNC(=O)c2ccccc2F)CC1	CHX counter 49, Shiga inhibitor 25
O=C(O)c1ccc2nc(-c3ccccc3)c(-c3ccccc3)nc2c1	Pf growth 96h inconclusive, CHX counter 56, Shiga inhibitor 65
Cc1ccc(C(=O)NNc2cc(N3CCCC3)nc(N3CCCC3)n2)cc1	Pf growth 48h 4.7µM
COc1ccc(C2=NC(c3ccccc3)CO2)cc1 (configuration not stated)	CHX counter 55.7, Shiga inhibitor 96.4
Cc1cc(-c2nnc3n2N=C(c2ccccc2Br)CS3)n[nH]1	Pf growth 96h 12µM, Pf growth 48h inconclusive
COc1ccc(NC(=O)Nc2ccccc2C(N)=O)cc1OC	none (no result: Pf growth 96h)
CCOCCn1c(=NC(=O)CSCC(=O)N2CCOCC2)sc2cc(OC)ccc21	Pf growth 96h inconclusive
Cc1ccc(-c2nc3ccccc3nc2-c2ccccc2)cc1	Pf growth 96h inconclusive
O=C(Nc1ccc2nc(-c3cccnc3)[nH]c2c1)c1ccccc1F	Pf growth 48h inconclusive, CHX counter 15
CC(C)(C)NC(=O)NC(=O)CN1CC=C(c2ccccc2)CC1	Pf growth 96h inconclusive
O=C(Nc1ccc(Cl)c(Cl)c1)N1CCOCC1	Shiga inhibitor 37
Cc1ccc(C)c(NC(=O)C(=O)NCC2CCCN2S(=O)(=O)c2cccs2)c1 (configuration not stated)	Pf growth 48h inconclusive (no result: CHX counter, Shiga inhibitor)
CCOc1ccc(Nc2nc3cc(S(=O)(=O)N(CC)CC)ccc3o2)cc1	Pf growth 48h 10µM (no result: Pf growth 96h)
Cc1ccc(C2=NN=C(NC(=O)CSc3nc(C)cc(C)n3)SC2)cc1	Pf growth 48h inconclusive
CCC(Sc1nc(-c2ccccc2)c(-c2ccccc2)[nH]1)C(=O)O (configuration not stated)	none
O=C(COC(=O)c1ccccc1)Nc1ccc(Cl)cn1	none
O=[N+]([O-])c1cccc(C2=NC(c3ccccc3)CO2)c1 (configuration not stated)	CHX counter 23.4, Shiga inhibitor 80.9
O=C(NNC(=O)c1ccc(Br)s1)c1cccc(Cl)c1	Pf growth 48h inconclusive (no result: CHX counter, Shiga inhibitor)
C[C@H]1CCC(=O)N([C@H](CN=[N+]=[N-])Cc2ccccc2)CC1	Pf growth 96h inconclusive
COc1cc2c(cc1OC)CN(C(=O)CN1C(=O)c3ccc([N+](=O)[O-])cc3C1=O)CC2	none (no result: CHX counter, Shiga inhibitor)
C[C@@]1(CO)[C@H](O)CC[C@@]2(C)[C@H]1CC[C@H]1C[C@@H]3C[C@@]12CC[C@]3(O)CO	Pf growth 96h 0.59µM, Pf growth 48h 0.52µM
CCOC(=O)c1nnsc1N	none
CCCCCCNC(=O)N[C@@H](Cc1ccc(O)cc1)C(=O)NCCC[C@H]1CN2C(=NC[C@H]2C)N1CC1CCC1	Pf growth 96h 3.3µM, Pf growth 48h 9.3µM, Shiga inhibitor 40
COc1ccc(COC(=O)c2ccc(Cl)c(S(=O)(=O)N3CC(C)OC(C)C3)c2)cc1 (configuration not stated)	Pf growth 96h 6.57µM, Pf growth 48h 4.65µM (no result: CHX counter, Shiga inhibitor)
O=[N+]([O-])c1cccc(Nc2c([N+](=O)[O-])ccc3nonc23)c1	none
COc1ccc2c(CN(C)c3ccccc3)cc(=O)oc2c1	Pf growth 96h inconclusive, CHX counter 22
COc1cccc(-c2nnc3n2N=C(C(C)(C)C)CS3)c1	Pf growth 96h 13µM, Pf growth 48h inconclusive
O=C(Cc1c(F)cccc1Cl)Nc1cc(S(=O)(=O)N2CCOCC2)ccc1N1CCOCC1	Pf growth 48h inconclusive (no result: CHX counter, Shiga inhibitor)
Cc1ccccc1[C@]1(C)ON(c2ccccc2C(F)(F)F)C1=O	Pf growth 96h 1.3µM, Pf growth 48h 1.9µM (no result: CHX counter, Shiga inhibitor)
O=C(Cc1c(Cl)cccc1Cl)NC1=NCCS1	none
Cc1cc(NC(=S)NC(=O)CC(C)C)ccc1Br	Pf growth 96h inconclusive, CHX counter 32, Shiga inhibitor 115
CN(C(=O)COC(=O)C1(C)CC1(Cl)Cl)c1c(N)n(Cc2ccccc2)c(=O)[nH]c1=O (configuration not stated)	none (no result: CHX counter, Shiga inhibitor)
O=C1CC(c2ccccc2)NC(=O)N1 (configuration not stated)	none
COc1ccc(NC(=O)Cc2nnc(SCC(=O)Nc3nccs3)n2C)cc1	Pf growth 96h 3.29µM
O=C(Nc1ccc(Cl)cn1)c1ccc2ccccc2n1	Pf growth 96h inconclusive
COc1ccc(/C=C2\C(=O)N(Cc3ccc(F)cc3)CC(=O)N2Cc2ccccc2)cc1	Pf growth 96h 14.7µM, Pf growth 48h 10.4µM
O=C(N/N=C/c1cc([N+](=O)[O-])ccc1O)c1cccc2ccccc12	Pf growth 48h 13.1µM
CS(=O)(=O)c1cccc(C(=O)Nc2cccc(S(=O)(=O)N3CCCC3)c2)c1	Pf growth 96h inconclusive (no result: CHX counter, Shiga inhibitor)
Cc1ccc(Cl)cc1NC(=O)c1cc(S(=O)(=O)N2CCOCC2)cn1C	Pf growth 96h inconclusive
C=C(C)[C@]12C[C@@H](C)[C@@]34OC(Cc5ccccc5)(O[C@@H]1[C@@H]3C=C(COC(=O)Cc1cc(OC)c(O)cc1I)C[C@]1(O)C(=O)C(C)=C[C@@H]41)O2	none (no result: Pf growth 96h, Pf growth 48h)
CCCCCCNC(=O)N[C@@H](C(=O)NCCC[C@H]1CN2C(=NC[C@@H]2Cc2ccccc2)N1CCc1cccc(OC)c1)C(C)C	Pf growth 96h 1.3µM, Pf growth 48h 13µM
COc1cccc(S(=O)(=O)NC2CCN(C#N)C2)c1 (configuration not stated)	none (no result: CHX counter, Shiga inhibitor)
CCN(C(=O)COC(=O)c1ccc(F)c(S(=O)(=O)N2CCOCC2)c1)C1CCS(=O)(=O)C1 (configuration not stated)	none
CC1=N/C(=C\c2ccc([N+](=O)[O-])cc2)C(=O)N1c1ccc(Br)c(C)c1	Pf growth 48h inconclusive
O=C(CNS(=O)(=O)c1cccc(Cl)c1)Nc1ccc(-c2nc3ccccc3s2)cc1	CHX counter 34, Shiga inhibitor 43
CCN1CCN(C(=O)C2CCCN(c3ncnc4c3nc3n4CCCCC3)C2)CC1 (configuration not stated)	Pf growth 96h 10µM, Pf growth 48h inconclusive
CN1CCN(S(=O)(=O)c2ccc(NC(=O)c3csc4ccccc34)cc2)CC1	Pf growth 48h 4.7µM (no result: Pf growth 96h)
CN1CCc2c(sc3nc(SCC(N)=O)n(-c4ccccc4)c(=O)c23)C1	Pf growth 48h inconclusive (no result: Pf growth 96h)
COc1cccc(NC(=O)c2cnc(SCC(=O)NCc3ccc4c(c3)OCO4)n(C)c2=O)c1	none (no result: CHX counter, Shiga inhibitor)
OC(CNCc1ccccc1)Cn1ccc2ccccc21 (configuration not stated)	Pf growth 96h inconclusive, Pf growth 48h 9.28µM
Cc1ccc(Oc2ccc(S(=O)(=O)N3CCOCC3)cc2C(N)=O)c(-n2nc3ccccc3n2)c1	Pf growth 96h inconclusive, Pf growth 48h inconclusive
Cc1ccccc1OCCn1c(S(=O)(=O)O)nc2c(N)ncnc21	none

Bioassay records (PubChem)
